Assay results taken from the supplement of paper PMC8285479.
Counter-ions that a name gives are not always drawn. ± gives the standard deviation of the averaged measurements. Whole data set: some 1,900 compounds, median “normalised cell viability (NPI; 0 = phenylarsine oxide control, 1 = DMSO control)” near 1, cut for the lowest 2% near 0.039. The entries come from a sample that favours the lowest values as a whole.

Tested on: NCI-H1944
Test: normalised cell viability (NPI; 0 = phenylarsine oxide control, 1 = DMSO control) (fraction of DMSO control); NCI-H1944 is a non-small cell lung cancer line; higher = more viable cells (less compound toxicity)
Settings: 6 days
[1] = glucocorticoid arm: hydrocortisone 2.75 uM co-treatment, compound 1 µM
[2] = glucocorticoid arm: hydrocortisone 2.75 uM co-treatment, compound 5 µM
[3] = glucocorticoid arm: hydrocortisone 2.75 uM pre-treated 2 days and continued, compound 1 µM
[4] = glucocorticoid arm: hydrocortisone 2.75 uM pre-treated 2 days and continued, compound 5 µM
[5] = glucocorticoid arm: vehicle, compound 1 µM
[6] = glucocorticoid arm: vehicle, compound 5 µM
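Also: CTB read-out in 384-well plates, triplicate wells, NPI normalised per plate against 1 µM phenylarsine oxide (0) and 0.1% DMSO (1) controls.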

Row | SMILES | normalised cell viability [1] | normalised cell viability [2] | normalised cell viability [3] | normalised cell viability [4] | normalised cell viability [5] | normalised cell viability [6]
1 | CC(C)[C@H](C(=O)Nc1ccc(C(=O)NO)cc1)c1ccccc1 | 0.752 ± 0.021 | 0.00258 ± 0.00047 | 0.897 ± 0.021 | 0.00754 ± 0.0016 | 0.172 ± 0.0081 | 0.00052 ± 0.00049
2 | CCCCN(Cc1ccc(C(=O)NO)cc1)C(=O)Nc1ccccc1 [Nexturastat A] | 0.949 ± 0.017 | 0.9863 ± 0.0097 | 0.97 ± 0.02 | 0.963 ± 0.027 | 1.001 ± 0.009 | 0.967 ± 0.014
3 | N#CC(=C(/N)Sc1ccccc1N)/C(C#N)=C(\N)Sc1ccccc1N | 1.02 ± 0.011 | 1.08 ± 0.025 | 0.976 ± 0.016 | 1.01 ± 0.027 | 1.023 ± 0.0058 | 1.02 ± 0.015
4 | CC#CCOC(=O)c1c(C)nc2sc3c(c2c1N)CCC(O)C3 (configuration not stated) | 1.02 ± 0.021 | 1 ± 0.019 | 1.03 ± 0.038 | 1.03 ± 0.017 | 1.013 ± 0.0058 | 1.013 ± 0.0058
5 | COC1=C(OC)C(=O)c2ccccc2C1=O [2,3-Dimethoxy-1,4-naphthoquinone] | 0.994 ± 0.01 | 0.905 ± 0.047 | 0.994 ± 0.0066 | 0.956 ± 0.01 | 0.997 ± 0.0027 | 0.8913 ± 0.0032
6 | CCCCCC[C@@H]([C@@H](C)O)n1cnc2c(N)ncnc21 [erythro-9-(2-Hydroxy-3-nonyl)adenine hydrochloride] | 0.999 ± 0.001 | 0.992 ± 0.024 | 0.987 ± 0.012 | 0.997 ± 0.023 | 0.973 ± 0.0053 | 0.9777 ± 0.0055
7 | CCCCCCCCCCCCCCCCCCOCC(COP(=O)([O-])OCC[N+](C)(C)C)OC (configuration not stated) | 1.006 ± 0.0063 | 0.993 ± 0.015 | 0.9897 ± 0.0011 | 0.989 ± 0.028 | 0.9853 ± 0.0049 | 0.9957 ± 0.0059
8 | CC(C)c1ccccc1Cc1cc(C(=O)Nc2ccc(S(=O)(=O)c3ccccc3C(C)(C)C)cc2)c(O)c(O)c1O | 0.9933 ± 0.0099 | 0.826 ± 0.049 | 0.998 ± 0.014 | 0.961 ± 0.018 | 1.007 ± 0.0058 | 0.813 ± 0.033
9 | CC(=O)NCC(=O)N1[C@@H]2CC[C@H]1c1ccc(Nc3ncc(C(F)(F)F)c(NC4CCC4)n3)cc12 | 0.712 ± 0.0091 | 0.552 ± 0.019 | 0.83 ± 0.0095 | 0.717 ± 0.01 | 0.301 ± 0.018 | 0.201 ± 0.017
10 | C/C(=C\c1csc(C)n1)[C@@H]1C[C@@H]2O[C@]2(C)CCC[C@H](C)[C@H](O)[C@@H](C)C(=O)C(C)(C)[C@@H](O)CC(=O)N1 [Ixabepilone] | 0.132 ± 0.012 | 0.146 ± 0.018 | 0.484 ± 0.023 | 0.477 ± 0.05 | 0.0322 ± 0.0044 | 0.032 ± 0.004
11 | CC(C)C[C@@H]1NC(=O)[C@@H](C(C)C)NC(=O)[C@@H]2CCCN2C(=O)[C@@H](CC(=O)O)NC(=O)[C@@H](Cc2c[nH]c3ccccc23)NC1=O | 1.01 ± 0.014 | 1 ± 0.018 | 1.02 ± 0.025 | 1.003 ± 0.0061 | 0.9943 ± 0.005 | 1.013 ± 0.0058
12 | Cc1ncc(-c2ccnc(Nc3ccc(S(C)(=O)=O)cc3)n2)n1C(C)C | 0.584 ± 0.057 | 0.062 ± 0.0037 | 0.705 ± 0.061 | 0.319 ± 0.083 | 0.191 ± 0.045 | 0.0177 ± 0.0014
13 | CN(C)CCC(c1ccc(Cl)cc1)c1ccccn1 (single isomer, unassigned; (+)) [(+)-Chlorpheniramine maleate] | 0.9827 ± 0.0045 | 0.997 ± 0.012 | 0.979 ± 0.004 | 1.005 ± 0.0071 | 0.968 ± 0.011 | 0.978 ± 0.003
14 | CCCCC1(C2CCCC2)Cc2cc(OCC(=O)O)c(Cl)c(Cl)c2C1=O (stereo in doubt) [R(+)-Butylindazone] | 0.9903 ± 0.0064 | 0.958 ± 0.011 | 0.988 ± 0.01 | 0.965 ± 0.028 | 0.983 ± 0.006 | 0.9887 ± 0.004
15 | Cc1[nH]c(=O)c(C#N)cc1-c1ccncc1 [Milrinone] | 0.996 ± 0.013 | 1.001 ± 0.0083 | 0.998 ± 0.0035 | 1.05 ± 0.081 | 0.9903 ± 0.009 | 0.993 ± 0.015
16 | O=C1NC(=O)/C(=C/c2ccc3nccc(-c4ccncc4)c3c2)S1 | 0.697 ± 0.026 | 0.836 ± 0.011 | 0.73 ± 0.039 | 0.848 ± 0.026 | 0.886 ± 0.023 | 0.932 ± 0.027

Row | SMILES | normalised cell viability [1] | normalised cell viability [2] | normalised cell viability [3] | normalised cell viability [4] | normalised cell viability [5] | normalised cell viability [6]
17 | O=C1NCCc2[nH]c(-c3ccncc3)cc21 | 1.02 ± 0.015 | 0.0894 ± 0.0076 | 0.9933 ± 0.0072 | 0.145 ± 0.006 | 0.916 ± 0.016 | 0.0151 ± 0.0021
18 | CCCCCCCCCCCCCCCCCC(=O)OC(CC(=O)O)C[N+](C)(C)C (racemic) [DL-Stearoylcarnitine chloride] | 0.9967 ± 0.0042 | 0.906 ± 0.03 | 1.01 ± 0.019 | 0.993 ± 0.0017 | 1.013 ± 0.0058 | 0.99967 ± 0.00058
19 | CNc1ncnc2c1ncn2[C@H]1C[C@H](OP(=O)(O)O)[C@@H](COP(=O)(O)O)O1 | 0.991 ± 0.0056 | 0.987 ± 0.029 | 1 ± 0.016 | 0.981 ± 0.027 | 0.996 ± 0.0061 | 0.9943 ± 0.0047
20 | C[C@H](O)[C@H](O)[C@H]1CNc2nc(N)[nH]c(=O)c2N1 [(6R)-5,6,7,8-Tetrahydro-L-biopterin dihydrochloride] | 1.02 ± 0.011 | 1.01 ± 0.026 | 0.923 ± 0.18 | 1.001 ± 0.009 | 1.02 ± 0.01 | 1.02
21 | CN1CCc2c(cc(O)c(O)c2Cl)C(c2cccc(Cl)c2)C1 (configuration not stated) | 1.006 ± 0.0063 | 1.03 ± 0.03 | 1.01 ± 0.039 | 1.017 ± 0.0058 | 1 | 1.013 ± 0.0058
22 | CNC(=O)c1nn(C)c2c1C(C)(C)Cc1cnc(Nc3ccc(N4CCN(C)CC4)cc3)nc1-2 | 0.485 ± 0.019 | 0.306 ± 0.002 | 0.549 ± 0.019 | 0.424 ± 0.013 | 0.282 ± 0.0098 | 0.126 ± 0.0072
23 | CN1CCN(c2ccc(OC(F)(F)F)c(Nc3ncc4c(n3)-c3c(c(C(N)=O)nn3CCO)CC4)c2)CC1 | 0.183 ± 0.025 | 0.146 ± 0.02 | 0.428 ± 0.025 | 0.556 ± 0.069 | 0.0347 ± 0.0042 | 0.0361 ± 0.0086
24 | CCC(=O)Nc1cccc(Oc2nc(Nc3ccc(N4CCN(C)CC4)cc3OC)ncc2Cl)c1 | 1.07 ± 0.017 | 1.11 ± 0.01 | 1.057 ± 0.0058 | 1.07 ± 0.035 | 1 ± 0.011 | 1.01 ± 0.01
25 | OCCn1cc(-c2cnc3nnn(Cc4ccc5ncccc5c4)c3n2)cn1 | 1 ± 0.01 | 1.02 ± 0.026 | 1.02 ± 0.015 | 1.02 ± 0.052 | 1.01 ± 0.011 | 1.02 ± 0.015
26 | Cc1c(NC(=O)c2ccc(C(C)(C)C)cc2)cccc1-c1cn(C)c(=O)c(Nc2ccc(C(=O)N3CCOCC3)cc2)n1 | 1.017 ± 0.0058 | 1.03 ± 0.032 | 1.007 ± 0.0058 | 0.987 ± 0.022 | 1 ± 0.0087 | 1.006 ± 0.0063
27 | CN1C2CCC1CC(NC(=O)c1nn(C)c3ccccc13)C2 (configuration not stated) [LY-278,584 maleate] | 0.9863 ± 0.0067 | 0.977 ± 0.033 | 0.9957 ± 0.0075 | 1.03 ± 0.085 | 0.9753 ± 0.0051 | 0.9783 ± 0.0091
28 | CC(C)NCC(O)COc1ccc(CC(N)=O)cc1 (racemic) [(±)-Atenolol] | 0.987 ± 0.007 | 1.001 ± 0.0085 | 1.003 ± 0.0064 | 1.02 ± 0.021 | 1.005 ± 0.0092 | 1.01
29 | NC(C(=O)O)C(O)C(=O)O (racemic) [DL-threo-beta-hydroxyaspartic acid] | 1.01 ± 0.011 | 1.01 ± 0.028 | 1.01 ± 0.022 | 1.01 ± 0.018 | 1.003 ± 0.0061 | 1.001 ± 0.0081
30 | CCCN(CCc1ccccc1)C1CCc2c(O)cccc2C1 (racemic) [(±)-PPHT hydrochloride] | 0.986 ± 0.011 | 0.969 ± 0.03 | 1.05 ± 0.078 | 0.966 ± 0.02 | 1.007 ± 0.0058 | 1.003 ± 0.0058
31 | Cl.N[C@@H](CCC(=O)O)C(=O)O [L-Glutamic acid hydrochloride] | 1.013 ± 0.0058 | 1 ± 0.029 | 1.013 ± 0.0058 | 0.989 ± 0.027 | 1.023 ± 0.0058 | 1.02 ± 0.01
32 | Clc1ccc(C(c2ccc(Cl)cc2)[n+]2ccn(CC(OCc3ccc(Cl)cc3Cl)c3ccc(Cl)cc3Cl)c2)cc1 (configuration not stated) [Calmidazolium chloride] | 0.974 ± 0.035 | 0.00138 ± 0.00076 | 0.993 ± 0.012 | -0.000224 ± 0.0015 | 1.002 ± 0.0072 | 0.00119 ± 0.00017
